An excerpt weighted towards active compounds, which were near 14% of everything screened.
MARV entry inh: blocks Marburg virus binding to or entry into cells | Marburg virus pseudotyped entry inhibition, cell reporter | Potency, µM (top dose mostly 37.8 µM), without a hit: at the highest dose activity change, negative = inhibition, hits mostly inhibitors | 300,000 tested, 1.8% active | AID 540276; calls by dose curve; tested in HEK293 cells; further: potency means the concentration at half of the fitted maximal effect
HCV inh: blocks hepatitis C virus | Huh7.5.1 HCVcc-Cre infection, luciferase reporter, 44 h | Potency, µM (titrated, usually from 41.8 µM), for the others: at the highest dose activity change, negative = inhibition, hits mostly inhibitors | 340,000 tested, 3.4% active | AID 651820; further: potency means the concentration at half of the fitted maximal effect
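Luciferase read-out (15 sec integration) after a 15 min room-temperature substrate step quantifies HCVcc-Cre infection. Cells, 1,000 per well, had compound added 4 h post-plating, then virus at ~0.5 moi, and were cultured 44 h.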
Pf growth 96h: inhibits malaria parasite growth, 96 h | P. falciparum luciferase reporter growth, 96 h | 320,000 tested, 6.9% active | Potency, µM (highest dose often 28.7 µM), for inactives: top-dose activity change, negative = inhibition, most hits filed as inhibitors | AID 504834; further: potency means the concentration at half of the fitted maximal effect
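P. falciparum expressing integrated firefly luciferase grown in erythrocytes (2% hematocrit, 0.05% parasitemia final) with compounds for 96 hours at 37 C, 5% CO2. Growth inhibition read as loss of luminescence after adding luciferase detection reagent.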
Pf growth 48h: P. falciparum growth inhibition at 48 hours (one generation) | P. falciparum luciferase growth in erythrocytes, 48 h | Potency, µM (top dose mostly 28.7 µM), for the others: top-dose activity change, negative = inhibition, actives largely listed as inhibitors | 310,000 tested, 5.9% active | AID 504832; further: potency means the concentration at half of the fitted maximal effect
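Cell-based growth assay: transgenic P. falciparum expressing firefly luciferase, cultured in red cells within RPMI 1640 containing 0.5% w/v Albumax, 24 mM bicarbonate and gentamycin. A drop in luciferase activity indicates inhibition.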
HCMV inh: blocks human cytomegalovirus replication | 410,000 tested, 4.5% active | HFF cells, HCMV-luciferase reporter, 72 h; active compounds read low | AID 1259415 | activity change, negative = inhibition, % at 57.5 µM; in the data active means activity change below about -60%; inconclusive means no clear call, values can overlap the other calls; inactive means above about -39%
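Screen run at 2 compound doses on HFFs infected with reporter HCMV, MOI 1 PFU/cell. Luciferase activity from cell lysates at 72 h post infection gave inhibition relative to buffer-only and Salinomycin wells.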
LASV entry inh: Lassa virus entry inhibition. Lassa virus pseudotype entry inhibition, cell reporter. Potency, µM (series often up to 37.9 µM), inactives show at the top dose activity change, negative = inhibition, usual class: inhibitors. 300,000 tested, 1.2% active; calls by dose curve; tested in HEK293 cells; further: potency means the concentration at half of the fitted maximal effect; nearly all actives have a fitted effect of over 50% in size
The depositor's hits bear a star; ? = inconclusive; . = no result given; + = active, no number; [ ] = another dose, or the depositor's remark. Unless noted, the call rests on the fitted dose curve; in most records, active means well fitted inhibition curve with a large enough effect; inconclusive means small, poorly fitted or top-dose-only effect, or another doubt; inactive means no such curve, though single readings can be large or run the other way. On the % scale 0 is the no-effect control and ±100 the full control effect.

SMILES	MARV entry inh	HCV inh	Pf growth 96h	Pf growth 48h	HCMV inh	LASV entry inh
Oc1cccc(Nc2nccc3[nH]c(-c4ccccc4)cc23)c1	.	.	.	.	-7	.
CC1=C(/C=C/C(C)=N\NC(=O)c2ccncc2)C(C)(C)CCC1	?	-4%	47%	13µM*	?	?
C(C#CCCCCCCCCC[n+]1ccccc1)#CCCCCCCCCC[n+]1ccccc1	2.5µM*	?	0.093µM*	0.29µM*	.	?
CCCCn1c(SCN2C(=O)c3ccccc3C2=O)nc2cc(S(N)(=O)=O)ccc21	?	21%	4%	6%	-17	1%
C[C@@H](C(=O)O)c1ccc(C[C@@H]2CCCC2=O)cc1	22%	.	.	.	.	.
Cc1cccc(NC(NC(=O)c2cccnc2)C(Cl)(Cl)Cl)c1 (stereo not drawn)	-27%	4%	13µM*	?	8	-1%
CCC(=O)Nc1nonc1-c1nc2ccccc2n1Cc1ccccc1	-12%	-9%	.	?	7	-9%
COCCN(Cc1cccs1)S(=O)(=O)c1ccc(-c2ccc(=O)[nH]n2)s1	.	8%	0%	?	-19	.
CCOC(=O)C1CCN(C(=O)c2ccccc2NC(=O)C2=C(C)OCCS2)CC1	.	17%	?	10µM*	14	.
COc1ccc(F)cc1C(=O)C1CCCN(Cc2c[nH]c3ccccc23)C1 (stereo not drawn)	.	-23%	13µM*	?	?	.
CCSc1ccc2c(c1)N(CCCN1CCN(C)CC1)c1ccccc1S2	.	?	?	9.3µM*	-38	.
O=C(COC(=O)c1cc(S(=O)(=O)N2CCOCC2)ccc1O)Nc1ccc2c(c1)OCO2	.	-8%	.	.	32	.
COc1cccc(NC(=O)Cn2cc(C(=O)C3CCCCC3)c3ccccc32)c1	?	.	.	.	-5	-3%[46.1 µM]
CC1=C(C(=O)Nc2cccc(C(=O)N3CCN(c4cccc(C(F)(F)F)c4)CC3)c2)SCCO1	.	?	?	?	0	.
COc1ccccc1NS(=O)(=O)c1cc(N/C(=N\S(=O)(=O)c2ccccc2)c2ccc(F)cc2)ccc1Cl	?	35µM*	13µM*	9.3µM*	-5	?
Cc1ccc(/C=C2/Sc3ccccc3N(CC(=O)NCC3CCCO3)C2=O)cc1 (stereo not drawn)	.	?	-12%	-8%	.	.
CCSC1=NC2(CCCCC2)Nc2sc3c(c21)CCCC3	?	?	2.6µM*	.	22	-10%
CCN(CC)S(=O)(=O)c1cccc(C(=O)N[C@H](C(=O)O)C(C)C)c1	17%	4%	17%	.	24	6%
Cc1cccc(N2CCC(N3CCN(C4CCCCC4)C(CCO)C3)CC2)c1C (stereo not drawn)	?	?	3%	-4%	-75*	6%[46.1 µM]
Cc1c(O)ccc2c(CN3CCOCC3)cc(=O)oc12	.	7%	1%	13%	+	.
COc1ccccc1C(=O)n1nc(-c2ccccc2)nc1NCc1ccc(Cl)cc1	?	.	.	.	18	-17%[46.1 µM]
C=C(C)Cn1c(SCC(=O)Nc2ccccc2C)nc2sc3c(c2c1=O)CCCC3	3%[46.1 µM]	.	.	.	17	3%[46.1 µM]
c1ccc(-c2nnc(SCc3nc4ccccc4[nH]3)n2Cc2ccco2)cc1	-12%	-8%	1%	-4%	-68*	8%
Cc1ccc(Sc2ccc(/C=N/O)cc2[N+](=O)[O-])cc1	?	11µM*	-10%	?	18	?
CCCCC(=O)Nc1ccc(C)c(S(=O)(=O)N2CCCCCC2)c1	?	?	?	?	-26	?
